In PubChem BioAssay (NCI):
About 83,000 compounds went through this panel and 20% of them were active in at least one assay; those are over-represented in the sample as a whole.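 A percent growth of 40 corresponds to 60% growth inhibition; 0 means no net growth; -100 means all cells died. Active threshold: below 10.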 Activity calls are given as the source filed them.

Columns and labels:
Experiment in all cases: NCI-60 one-dose screen, 48 h (100 = growth as untreated, 0 = no growth, -100 = all killed)
Conditions in all cases: 10 µM unless noted
SR leukemia = tested on: SR leukemia
RPMI-8226 leukemia = tested on: RPMI-8226 leukemia
OVCAR-8 ovarian = tested on: OVCAR-8 ovarian
OVCAR-5 ovarian = tested on: OVCAR-5 ovarian
OVCAR-4 ovarian = tested on: OVCAR-4 ovarian
IGROV1 ovarian = tested on: IGROV1 ovarian
OVCAR-3 ovarian = tested on: OVCAR-3 ovarian
HS 578T breast = tested on: HS 578T breast
NCI/ADR-RES ovarian = tested on: NCI/ADR-RES ovarian
T-47D breast = tested on: T-47D breast
BT-549 breast = tested on: BT-549 breast
MDA-MB-435 melanoma = tested on: MDA-MB-435 melanoma
SW-620 colon = tested on: SW-620 colon
MCF7 breast = tested on: MCF7 breast
HCT-116 colon = tested on: HCT-116 colon
HCC-2998 colon = tested on: HCC-2998 colon
KM12 colon = tested on: KM12 colon
SK-OV-3 ovarian = tested on: SK-OV-3 ovarian

Measured: growth

COc1ccc(/C=c2\nc3n(-c4ccccc4)c4nc5c6c(sc5c(=N)n4n-3c2=O)CCCC6)cc1
inactive: SR leukemia 61.5% | RPMI-8226 leukemia 80.1% | OVCAR-8 ovarian 89.3% | OVCAR-5 ovarian 104% | OVCAR-4 ovarian 82% | IGROV1 ovarian 61.4% | OVCAR-3 ovarian 88.2% | HS 578T breast 85.6% | NCI/ADR-RES ovarian 83.1% | T-47D breast 71.9% | BT-549 breast 94.2% | MDA-MB-435 melanoma 89.5% | SW-620 colon 104% | MCF7 breast 71.9% | HCT-116 colon 77% | HCC-2998 colon 105% | KM12 colon 92.5%

Cn1cc(-c2csc(-c3cccc(F)c3)n2)c2cccnc21
active: SR leukemia 0.511% [100 µM] | OVCAR-8 ovarian 1.57% [100 µM] | OVCAR-5 ovarian -52.4% [100 µM] | OVCAR-4 ovarian -44.8% [100 µM] | SK-OV-3 ovarian -20.8% [100 µM] | IGROV1 ovarian -22.6% [100 µM] | OVCAR-3 ovarian -44.7% [100 µM] | NCI/ADR-RES ovarian -34.4% [100 µM] | T-47D breast -47.9% [100 µM] | BT-549 breast -36.9% [100 µM] | MDA-MB-435 melanoma -53.6% [100 µM] | SW-620 colon -49.8% [100 µM] | MCF7 breast -62% [100 µM] | HCC-2998 colon -84.6% [100 µM] | KM12 colon -70% [100 µM]
inactive: HS 578T breast 15.9% [100 µM]

COc1ccc(-c2csc(C3=C(O)CN(C(C)C)C3=N)n2)cc1OC
inactive: SR leukemia 57% | RPMI-8226 leukemia 56.3% | OVCAR-8 ovarian 91% | OVCAR-5 ovarian 96.6% | OVCAR-4 ovarian 117% | SK-OV-3 ovarian 124% | OVCAR-3 ovarian 117% | HS 578T breast 110% | NCI/ADR-RES ovarian 98.5% | T-47D breast 91.4% | MDA-MB-435 melanoma 116% | SW-620 colon 104% | MCF7 breast 129% | HCT-116 colon 96.3% | HCC-2998 colon 116% | KM12 colon 99.6%

Cc1ccc2[nH]c(=O)c3c(c2c1)OC(N)=C(C#N)C31c2cc(Br)ccc2-c2ccc(Br)cc21
active: RPMI-8226 leukemia 3.77%
inactive: SR leukemia 72.2% | OVCAR-5 ovarian 61.1% | OVCAR-4 ovarian 21% | SK-OV-3 ovarian 91.8% | IGROV1 ovarian 40.1% | OVCAR-3 ovarian 58.9% | HS 578T breast 70.8% | NCI/ADR-RES ovarian 82.3% | T-47D breast 39.4% | BT-549 breast 82.5% | MDA-MB-435 melanoma 59.7% | SW-620 colon 40% | MCF7 breast 34% | HCT-116 colon 67.8% | HCC-2998 colon 70.5% | KM12 colon 52.4%

CC1=C([Se]CC(OC(=O)CC[Se]c2ccccc2)C(=O)NCCCCCC(=O)OCc2ccccc2)C(=O)c2ccccc2C1=O (stereo unspecified)
inactive: RPMI-8226 leukemia 49.1% | OVCAR-8 ovarian 10.6% | OVCAR-5 ovarian 39.7% | OVCAR-4 ovarian 42.5% | SK-OV-3 ovarian 39.4% | IGROV1 ovarian 15.9% | NCI/ADR-RES ovarian 11.9% | T-47D breast 56% | BT-549 breast 39.9% | MDA-MB-435 melanoma 20% | SW-620 colon 104% | MCF7 breast 30.2% | HCC-2998 colon 72%
active: OVCAR-3 ovarian -3.7% | HS 578T breast -13.4% | HCT-116 colon -3.51% | KM12 colon 9.71%

CC1SC(c2ccc(OCc3ccccc3)cc2)N(NC(=O)C(O)(c2ccccc2)c2ccccc2)C1=O (stereo unspecified)
active: RPMI-8226 leukemia -7.26%
inactive: SR leukemia 35.9% | OVCAR-8 ovarian 77.8% | OVCAR-5 ovarian 80.5% | OVCAR-4 ovarian 54.7% | SK-OV-3 ovarian 73.3% | OVCAR-3 ovarian 31% | NCI/ADR-RES ovarian 63.5% | T-47D breast 25.8% | BT-549 breast 92.9% | MDA-MB-435 melanoma 57.7% | SW-620 colon 69.7% | MCF7 breast 35.7% | HCT-116 colon 39.6% | HCC-2998 colon 79.9% | KM12 colon 34.2%

COc1ccc(C2=NN(C(=O)c3cc(OC)c(OC)c(OC)c3)C(c3ccc(Cl)cc3)C2)cc1OC (stereo unspecified)
active: RPMI-8226 leukemia -18.4% | OVCAR-3 ovarian -35.2% | HS 578T breast 0.152% | NCI/ADR-RES ovarian -36.3% | MDA-MB-435 melanoma -43.3% | HCC-2998 colon -62.4%
inactive: OVCAR-8 ovarian 34.4% | OVCAR-5 ovarian 41.4% | OVCAR-4 ovarian 52% | SK-OV-3 ovarian 25.8% | IGROV1 ovarian 36.7% | T-47D breast 24.6% | BT-549 breast 49.9% | SW-620 colon 30.1% | MCF7 breast 18.7% | HCT-116 colon 10.6% | KM12 colon 15.9%

Cc1c(C(=O)OC(=NC2CCCCC2)NC2CCCCC2)sc2c1c(=O)nc1c(C#N)n[nH]n12
inactive: RPMI-8226 leukemia 137% | OVCAR-8 ovarian 104% | OVCAR-5 ovarian 75.8% | OVCAR-4 ovarian 105% | SK-OV-3 ovarian 106% | IGROV1 ovarian 84.6% | OVCAR-3 ovarian 105% | HS 578T breast 104% | NCI/ADR-RES ovarian 106% | T-47D breast 109% | BT-549 breast 121% | MDA-MB-435 melanoma 117% | SW-620 colon 107% | MCF7 breast 103% | HCT-116 colon 104% | HCC-2998 colon 100% | KM12 colon 110%

N=C1C(c2nc(-c3ccc(Br)cc3)cs2)=C(O)CN1Cc1cccnc1
inactive: SR leukemia 55.1% | RPMI-8226 leukemia 70.2% | OVCAR-8 ovarian 16.3% | OVCAR-5 ovarian 77.1% | OVCAR-4 ovarian 37.2% | SK-OV-3 ovarian 40.4% | OVCAR-3 ovarian 101% | HS 578T breast 23% | NCI/ADR-RES ovarian 70.1% | T-47D breast 46.3% | BT-549 breast 39.9% | MDA-MB-435 melanoma 53.4% | SW-620 colon 81.5% | MCF7 breast 77.9% | HCT-116 colon 21.4% | HCC-2998 colon 85.9% | KM12 colon 61.7%

Cn1c(-c2c(N)n(Cc3cccnc3)c3nc(C#N)c(C#N)nc23)nc2ccccc21
inactive: SR leukemia 40.1% | RPMI-8226 leukemia 94.5% | OVCAR-8 ovarian 80.5% | OVCAR-5 ovarian 78% | OVCAR-4 ovarian 102% | SK-OV-3 ovarian 116% | OVCAR-3 ovarian 99.5% | HS 578T breast 106% | NCI/ADR-RES ovarian 95.5% | T-47D breast 92.1% | BT-549 breast 115% | SW-620 colon 95.3% | MCF7 breast 103% | HCT-116 colon 44.5% | HCC-2998 colon 100% | KM12 colon 82.8%

CC(=O)c1ccc(NCC(=O)Nc2ccccn2)cc1
inactive: SR leukemia 108% | RPMI-8226 leukemia 113% | OVCAR-5 ovarian 109% | OVCAR-4 ovarian 98.9% | SK-OV-3 ovarian 97% | IGROV1 ovarian 94.8% | OVCAR-3 ovarian 117% | HS 578T breast 106% | NCI/ADR-RES ovarian 105% | T-47D breast 94.6% | BT-549 breast 104% | MDA-MB-435 melanoma 104% | SW-620 colon 102% | MCF7 breast 86.9% | HCT-116 colon 101% | HCC-2998 colon 110% | KM12 colon 99%

O=c1c2c3c(sc2nc(N/N=C/c2ccc(Br)cc2)n1Cc1ccccc1)CCCC3
inactive: SR leukemia 33.5% | RPMI-8226 leukemia 52% | OVCAR-8 ovarian 45.9% | OVCAR-5 ovarian 78.3% | OVCAR-4 ovarian 84.2% | SK-OV-3 ovarian 81.7% | OVCAR-3 ovarian 76.8% | HS 578T breast 64.8% | NCI/ADR-RES ovarian 80% | T-47D breast 87.5% | BT-549 breast 93.6% | MDA-MB-435 melanoma 83.4% | SW-620 colon 83.8% | MCF7 breast 58.3% | HCT-116 colon 67.4% | HCC-2998 colon 37.3% | KM12 colon 81.9%

CCCCCCCCn1ccc2cc(NC(=O)Cn3cc(CN4CCCC4)nn3)ccc21
active: RPMI-8226 leukemia -66% | MDA-MB-435 melanoma -72.2% | SW-620 colon -54.8% | MCF7 breast 8.32% | HCC-2998 colon -54%
inactive: SR leukemia 19.2% | OVCAR-5 ovarian 88.4% | OVCAR-4 ovarian 76.2% | SK-OV-3 ovarian 87.2% | IGROV1 ovarian 76% | OVCAR-3 ovarian 51.9% | HS 578T breast 76.8% | NCI/ADR-RES ovarian 92.7% | T-47D breast 24.1% | BT-549 breast 70.8% | HCT-116 colon 37.7% | KM12 colon 41.8%

COc1ccc(C(=O)COc2ccc(/C=C3\Oc4ccccc4C3=O)cc2)cc1
inactive: SR leukemia 108% | RPMI-8226 leukemia 89% | OVCAR-8 ovarian 98.9% | OVCAR-5 ovarian 96.8% | OVCAR-4 ovarian 99.2% | SK-OV-3 ovarian 103% | OVCAR-3 ovarian 102% | HS 578T breast 100% | NCI/ADR-RES ovarian 91.8% | T-47D breast 73.8% | BT-549 breast 114% | MDA-MB-435 melanoma 59.7% | SW-620 colon 110% | MCF7 breast 115% | HCT-116 colon 92.9% | HCC-2998 colon 115% | KM12 colon 107%

CC(=O)c1nc(Nc2ccc(C)cc2)sc1C
inactive: RPMI-8226 leukemia 96.2% | OVCAR-8 ovarian 95% | OVCAR-5 ovarian 97% | OVCAR-4 ovarian 110% | SK-OV-3 ovarian 97.8% | IGROV1 ovarian 86.9% | OVCAR-3 ovarian 97.5% | HS 578T breast 90.1% | NCI/ADR-RES ovarian 99.4% | T-47D breast 85.6% | BT-549 breast 87.1% | MDA-MB-435 melanoma 103% | SW-620 colon 97.4% | MCF7 breast 87.3% | HCT-116 colon 90.9% | HCC-2998 colon 101% | KM12 colon 98.6%

c1cc2ccc3cc2cc1CNCCOCCNCc1ccc2ccc(cc2c1)CNCCOCCNC3
active: RPMI-8226 leukemia 0.51% | OVCAR-8 ovarian -3.14% | OVCAR-5 ovarian -16.8% | OVCAR-4 ovarian -40.4% | IGROV1 ovarian -4.09% | OVCAR-3 ovarian -40% | T-47D breast -23.8% | MDA-MB-435 melanoma -90.2% | SW-620 colon 2.45% | MCF7 breast -17.1% | HCT-116 colon -4.41% | HCC-2998 colon -57.4% | KM12 colon -39%
inactive: SR leukemia 10.1% | NCI/ADR-RES ovarian 105% | BT-549 breast 99.6%

COC(=O)c1c2c(c(C)[n+]([O-])c1C)C(=O)C(NCc1ccc(F)cc1)=CC2=O
active: OVCAR-8 ovarian -5.16% | OVCAR-4 ovarian -38.5% | OVCAR-3 ovarian -21% | T-47D breast 6.75% | MDA-MB-435 melanoma -72.9% | SW-620 colon 6.37% | MCF7 breast -0.8% | HCT-116 colon 1.27%
inactive: RPMI-8226 leukemia 26.9% | OVCAR-5 ovarian 46.2% | SK-OV-3 ovarian 84.1% | IGROV1 ovarian 17.6% | HS 578T breast 82.6% | NCI/ADR-RES ovarian 10% | BT-549 breast 52.4% | HCC-2998 colon 25.7% | KM12 colon 19.9%

NC(=N\N=C/c1cccc([N+](=O)[O-])c1)/C(N)=N\N=C/c1cccc([N+](=O)[O-])c1
inactive: SR leukemia 71.3% | RPMI-8226 leukemia 70.5% | OVCAR-8 ovarian 57.8% | OVCAR-5 ovarian 101% | SK-OV-3 ovarian 61.1% | IGROV1 ovarian 96.1% | OVCAR-3 ovarian 42.9% | NCI/ADR-RES ovarian 80.5% | MDA-MB-435 melanoma 73.2% | SW-620 colon 38.9% | MCF7 breast 12.9% | HCT-116 colon 37.4% | HCC-2998 colon 102% | KM12 colon 54.2%
active: HS 578T breast -11.6% | T-47D breast 4.8% | BT-549 breast -14.9%
